# Screening results: PubChem, several laboratories
# PLK1 PBD inh: blocks phosphopeptide binding to human Plk1 polo box domain; Plk1 PBD phosphopeptide binding, fluorescence polarization; inhibition, %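 (tested at about 20 µM)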; 0.13% of 97,000 active; AID 693; in the data active = inhibition above about 34%, passing the limit was not always enough
# ERb coact inh: blocks coactivator binding to human estrogen receptor beta; Q92731; TR-FRET ER-beta LBD / SRC1-Cy5 peptide binding; receptor agonist-loaded with 1 µM estradiol; inhibition, % at 25.6 µM; 1.3% of 86,000 active; AID 633;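 active = compounds whose percent inhibition of the receptor-coactivator binding signal exceeds about 50% in the single-dose screen, limit read from the data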;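 also: 0% = receptor plus peptide wells without compound and 100% = peptide-only wells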
# Target sequence (Q92731 whole entry, looked up, the tested form may be a part): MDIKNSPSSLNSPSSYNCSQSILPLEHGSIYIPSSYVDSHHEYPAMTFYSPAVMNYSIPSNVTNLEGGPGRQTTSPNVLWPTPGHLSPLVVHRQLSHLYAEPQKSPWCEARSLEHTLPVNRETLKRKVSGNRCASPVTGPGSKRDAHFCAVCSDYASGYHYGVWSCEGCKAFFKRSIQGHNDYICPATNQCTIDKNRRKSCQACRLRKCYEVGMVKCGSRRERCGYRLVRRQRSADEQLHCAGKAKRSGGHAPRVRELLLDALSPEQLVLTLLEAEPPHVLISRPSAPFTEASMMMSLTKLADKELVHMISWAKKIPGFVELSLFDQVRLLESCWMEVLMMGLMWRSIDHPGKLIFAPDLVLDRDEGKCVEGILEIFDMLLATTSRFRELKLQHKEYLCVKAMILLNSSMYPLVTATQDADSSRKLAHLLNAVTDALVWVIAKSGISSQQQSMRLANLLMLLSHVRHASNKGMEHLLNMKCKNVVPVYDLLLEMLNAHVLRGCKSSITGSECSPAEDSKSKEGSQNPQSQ
# ERa SRC1 pot: ER-alpha (human) coactivator binding potentiation | TR-FRET ERalpha-LBD/SRC-Cy5 coactivator binding, 2 h; 100 = basal binding, no effect | coactivator binding (% of control), % at 25.6 µM | 1.3% of 86,000 active | AID 639; in the data active = activity above about 200%;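 also: binding measured in presence of low estradiol as agonist stimulus; 0% = peptide alone without receptor and 100% = receptor with peptide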
# ERa coact inh: blocks coactivator binding to human estrogen receptor alpha; P03372; TR-FRET ER-alpha LBD / SRC-1 peptide, estradiol-bound; inhibition, % at 25.6 µM; 1.7% of 86,000 active; AID 629; in the data active = inhibition above about 50%;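 also: 0% = receptor plus peptide control and 100% = peptide only without receptor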
# PLK1 inh: blocks human PLK1 kinase activity | AID 619 | 0.53% of 97,000 active | inhibition, % at 10 µM | recombinant PLK1 kinase, TR-FRET peptide phosphorylation;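 active = inhibition of 50% or more in the single-concentration screen; inactive = inhibition below 50%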;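 also: 0% = DMSO max control and 100% = H-89 dihydrochloride min control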
# Smad3 inh: Smad3 (human) transcription factor binding inhibition; P84022; TR-FRET Smad3/Dy647-FoxH1 peptide binding, europium anti-His; inhibition, % at 25 µM; 0.29% of 88,000 active;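 active = compounds that reduce the energy-transfer binding signal between the protein and its labelled peptide by more than half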;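 also: 0% = Smad3 plus labelled peptide maximal FRET and 100% = peptide-only background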
# Numbers without * were called inactive; i = inactive; nt = not tested or not shown; [ ] = remark or other dose. Most compounds without a hit are left out; they make up all but 3.3% or so of the library.
SMILES,PLK1 PBD inh,ERb coact inh,ERa SRC1 pot,ERa coact inh,PLK1 inh,Smad3 inh
c1ccc2c(c1)C(=Nc1ccc(N=C3c4ccccc4-c4ccccc43)cc1)c1ccccc1-2,nt,nt,nt,nt,nt,-5
CCCCOCC1CN(c2ccccc2)C(=O)CS1 (stereo not given),30,25,103,22,-16,-6
Cc1cccc(N2CCN(C(=O)c3cc4c(=O)n(C)c5ccccc5c4n3C)CC2)c1C,-4,28,312*,14,-17,-22
c1ccc(-c2nn3c(Cn4nnc5ccccc54)nnc3s2)nc1,-25,50,27,85*[fluorescence artefact?],17,7
CCOc1ccc2nc(SCC(=O)N(C)C)[nH]c2c1,-5,-2,123,3,0,3
c1coc(-c2nc3ccccc3nc2-c2ccco2)c1,nt,93*[fluorescence artefact?],28,84*[fluorescence artefact?],nt,8
Cn1c(CC(=O)Nc2ccc(Cl)c(Cl)c2)nnc1SCC(=O)N1CCN(c2ccccc2)CC1,-4,39,70,72*[fluorescence artefact?],-8,-3
Cc1ccc(C2NC(=O)c3c(sc4c3CCN(C)C4)N2)s1 (stereo not given),-22,36,29,54*[fluorescence artefact?],1,-25
c1ccc(CN2CCN(C3=Nc4cccc5cccc3c45)CC2)cc1,-33,-10,119,-13,-5,-1
Cc1cc(SCC(=O)c2ccc(Br)cc2)cc(C)[o+]1,nt,nt,nt,nt,nt,-7
Nc1nc2c(c(=O)[nH]1)N[C@H](CCNc1ccc(C(=O)O)cc1)CN2,nt,nt,nt,nt,nt,-7
CCN(CC)CCOC(=O)C1c2ccccc2Oc2ccccc21,10,74*[fluorescence artefact?],105,-12,-12,5
CN(C)CCCN=C(N)N,nt,nt,nt,nt,nt,-11
CCc1cc2cc(C(=O)Nc3ccc(F)cc3)sc2s1,-2,49,308*[fluorescence artefact?],37,-87,-106
Cc1cccc(OCc2nnc(SCc3cc(=O)n4cc(Br)ccc4n3)o2)c1,nt,17,203*,0,nt,-7
O=C1NC(c2ccccn2)Nc2sc3c(c21)CCC3 (stereo not given),3,8,83,-7,14,-2
c1cc(NNc2cccc(-c3nn[nH]n3)c2)cc(-c2nn[nH]n2)c1,nt,nt,nt,nt,nt,11
CC(C)c1nnc(N2C(=O)c3oc4ccccc4c(=O)c3C2c2ccco2)s1 (stereo not given),7,nt,nt,nt,-14,nt
CN(C)CCNC(=O)Nc1ccc(Cl)c(Cl)c1,-2,nt,nt,nt,-5,nt
CSC1=NCCN1C(=O)COc1ccccc1,1,-10,118,-3,69*,-8
Cc1oncc1C(=S)Nc1ccccc1,-8,-10,110,0,-18,13
O=C(COC(=O)c1ccccc1NC(=O)c1ccco1)NCCC1=CCCCC1,nt,98*[fluorescence artefact?],112,-5,nt,-3
O=[N+]([O-])c1cc(/C=N\Nc2nccs2)ccc1O,-9,100*[fluorescence artefact?],2,100*[fluorescence artefact?],-9,78*
CCOC(=O)c1c(C)oc2c1c(C(c1cccnc1)N1CCCCC1)c(O)c1ccccc12 (stereo not given),12,67*,45,68*,-2,74*
Nc1nc(Cc2ccccc2)nc(Cc2ccccc2)c1-c1ccccc1,nt,nt,nt,nt,nt,5
SMILES,PLK1 PBD inh,ERb coact inh,ERa SRC1 pot,ERa coact inh,PLK1 inh,Smad3 inh
COc1cccc(-c2nc(CS(=O)CC(=O)O)c(C)o2)c1 (stereo not given),16,-11,106,-4,-9,9
CCN(CC)S(=O)(=O)c1ccc(C(=O)NCc2ccc(C)cc2)cc1,9,62*,105,-8,-3,-10
Nc1nc(SCC2CCCCC2[N+](=O)[O-])c2[nH]cnc2n1 (stereo not given),nt,nt,nt,nt,nt,17
CC(=O)C(C(C)=O)c1c(Cl)c(O)c(O)c2c(C(=O)c3ccccc3)coc12,26,55*[fluorescence artefact?],83,22,6,6
O=C(NCCCN1CCN(c2cccc(Cl)c2)CC1)c1ccc(N2CCCC2=O)cc1,8,0,101,-7,-5,-8
O=C(CSc1nnc2scc(-c3ccc(Cl)cc3)n12)NCc1ccc2c(c1)OCO2,0,0,213*,16,-12,-22
COc1cccc(-n2c(SCC(N)=O)nnc2-c2c[nH]c3ccccc23)c1,25,8,74,21,68*,-14
Cn1nc(C(=O)Nc2sccc2C(N)=O)ccc1=O,-66,54*[fluorescence artefact?],21,63*[fluorescence artefact?],-4,5
CCCc1nc(SCC(=O)NCc2ccc3c(c2)OCO3)c2c(=O)n(C)c(=O)n(C)c2n1,nt,20,86,7,nt,1
N=C(N)[C@H](N=Nc1ccccc1)C(N)=O,nt,nt,nt,nt,nt,-5
CCOc1ccccc1C1C(C#N)=C(N)Nc2onc(-c3ccccc3)c21 (stereo not given),-5,1,378*,-4,1,-2
CC(=O)c1c(C)nc(-c2ccc3c(c2)OCO3)n1O,-3,1,667*[fluorescence artefact?],-5,-16,10
CC(=O)Nc1ccc(S(=O)(=O)NCc2ccc3[nH]c(C)cc3c2)cc1,-23,10,96,1,0,-10
CN1C[C@H](c2ccccc2)C(O)([C@]2(c3ccccc3)CN(C)C[C@H](c3ccccc3)C2=O)[C@H](c2ccccc2)C1 (stereo not given in full),nt,nt,nt,nt,nt,6
Cc1cccc(NC(=O)CSc2ncnc3c2oc2ccccc23)c1,13,58*[fluorescence artefact?],395*[fluorescence artefact?],50*[fluorescence artefact?],i,42
O=C1CC(c2ccco2)CC(O)=C1C=Nc1ccc(Br)cc1 (stereo not given),-4,9,84,6,-4,16
COCCCn1c(Cc2csc(Nc3cccc(Cl)c3)n2)nnc1SCC(=O)OC,3,61*[fluorescence artefact?],42,37,-5,4
Cc1ccc(C(C(=O)NC(C)(C)C)N(Cc2ccco2)C(=O)CCC(=O)Nc2nccs2)cc1 (stereo not given),-33,-7,99,-8,24,1
O=C(CSc1ccc(Cl)cc1)Nc1ccc(N2CCN(C(=O)c3ccco3)CC2)cc1,-17,29,60,64*[fluorescence artefact?],1,3
CC(=O)OC1=C(C#N)Cn2ccc3cccc1c32,-44,46,63,61*[fluorescence artefact?],-8,9
CCOC(=O)c1cc(C#N)c(SCC(=O)c2cc(C#N)c(SC)nc2C)nc1C,nt,32,288*,35,nt,-5
CC(=O)Nc1nonc1-c1nc2ccccc2n1CCC(C)C,-2,2,99,10,-8,-2
O=C(CSc1nn(-c2ccc(F)cc2)c(=S)s1)NC(=O)NCc1ccco1,-12,47,72,67*[fluorescence artefact?],-16,-1
N#Cc1ccsc1NC(=O)CSc1ncn[nH]1,-6,7,77,8,-2,2
Cc1cc2n(c1)CCn1c(C)ccc1-2,14,52*,9,91*[fluorescence artefact?],5,7
CC1Cc2ccccc2N1C(=O)CSc1nnc(-c2ccc(S(=O)(=O)N3CCCC3)cc2)o1 (stereo not given),-12,13,374*,7,-10,2
Cc1cccn2c(=O)c3cc(C(=O)Nc4ccc(N(C)C)cc4)n(C)c3nc12,nt,62*[fluorescence artefact?],22,96*[fluorescence artefact?],nt,63*[fluorescence artefact?]
Cc1ccnc(NC(=O)c2ccc(N3C(=O)CCC3=O)cc2)c1,3,22,224*,21,-3,-10
